About 13,000 (27%) of roughly 48,000 compounds showed an effect of 50% or more. Some of the results follow.
Each compound was assayed on Wolbachia pipientis (assay: Anti-Wolbachia Cell-Based Screen). Details: 5 µM.
Assay type: functional
Parameters: scale not given: in the data most compounds retested in dose-response had high values

SMILES	Percent Effect [%]
CCN(CCNC(=O)c1cccnc1OCCOC)C1CC1	95.99
Cc1nc(C2CCCN(C(=O)c3ccco3)C2)no1 (stereo unspecified)	13.92
C[C@@H]1CN(S(=O)(=O)N2CCCCCC2)C[C@@]1(O)C1CCC1	19.36
O=C(NC1CCCC1)[C@@H]1C[C@@H]2CCN(Cc3ccoc3)C[C@H]2O1.O=C(O)C(F)(F)F	111.5
COc1cccc(-c2noc(-c3ccc(NCCCN)nc3)n2)c1OC	-11.46
Cn1cc(CN2CCC(c3cc(CCO)[nH]n3)C2)cn1 (stereo unspecified)	135.9
Cc1ccc(N(C)[C@@H]2CC[C@@H]3CN(C(=O)Cc4cccs4)C[C@@H]32)nn1	112.9
CNc1ccc(CC2CCCN(C(=O)c3cnco3)C2)nn1 (stereo unspecified)	129.2
CC(C)CN1CCC2(C=C(C(=O)N3CCCC3)c3ccccc32)CC1.O=C(O)C(F)(F)F	13.87
Cc1nc(CC2CCCN(Cc3nc(N)c4ccccc4n3)C2)no1 (stereo unspecified)	-1.933
NCCN1CCC(c2nnc(Cn3ccnc3)n2C2CC2)CC1	3.949
O=C(COc1cccnc1)NCc1nncn1C1CCCCC1	-1.054
CNC(=O)N1C[C@H]2N(c3ncccn3)CCC[C@@]2(C(=O)NCC2CC2)C1	110.5
O=C(CCn1cncn1)N1CC[C@@H](c2ccc3ccccc3c2)[C@H](O)C1	2.781
CC(C)=CCN1CCNC(=O)C1CC(=O)N1CCc2sccc2C1 (stereo unspecified)	13
CN(CCCc1nccn1C)C(=O)C1COc2ccccc2C1 (stereo unspecified)	-14.96
CC(C)N(C)Cc1cc(=O)n2c(n1)CN(C(=O)c1cnccn1)CCC2	114.9
Cc1ccc(-c2cc(N)c(=O)n(C(C)C(N)=O)n2)o1 (stereo unspecified)	92.46
CNC(=O)c1ccc(C(=O)N2CCCC(n3cc(C)cn3)C2)cn1 (stereo unspecified)	-2.2

SMILES	Percent Effect [%]
CC(Oc1ccccc1C(F)(F)F)C(=O)NS(=O)(=O)C(C)C (stereo unspecified)	-1.095
COc1cc(C(=O)NC(CC(=O)O)c2cccs2)cc(Cl)c1OC (stereo unspecified)	14.71
Cc1nc2c(NC(CC(C)(C)C)c3cccnc3)ncnc2o1 (stereo unspecified)	-3.479
COC(=O)CCN1CCC(NC(=O)OC(C)(C)C)CC1	-7.075
NC(=O)CCn1ccc(NC(=O)c2ccc(OCC3CC3)cc2)n1	-25.96
CCCC(=O)Nc1ccc2c(c1)C1(CCOCC1)CN2CCOC.O=C(O)C(F)(F)F	114.8
COC(=O)CCCNC(=O)Nc1ccccc1OC	-0.6444
Cc1cc2nc(CO[C@H]3CN(C(=O)C4CC4)C[C@H]3F)[nH]c2cc1C	14.86
CCc1ncc(C(=O)N2CCN(c3nc(C)cc(OC)n3)CC2)s1	-13.57
CN(Cc1ccc(N(C)C)cc1)C(=O)CS(=O)(=O)c1ccc(Cl)cc1	-13.85
Cn1ccnc1C(=O)NCCS(=O)(=O)c1ccc(C(C)(C)C)cc1	15.11
Cc1nccn1C1CCCN(C(=O)c2ccc3c(c2)COC3)C1 (stereo unspecified)	0.6755
CCc1nccn1-c1cncc(C2CCCN2Cc2cccnc2)n1 (stereo unspecified)	-2.141
CC(C)N(C)[C@@H]1CCN(Cc2ccoc2)[C@H]1Cc1ccccc1	-14.75
CCn1cc(-c2cncn2CCc2ccc3c(c2)OCCO3)cn1.Cl	128.2
Cc1cc(C)c(C)c(OCCCNC(=O)NC(C)c2nncn2C)c1 (stereo unspecified)	4.914
CCn1nc(C)cc1C(=O)N1CC[C@H](OC)[C@H]2CN(CC3CC3)C[C@H]21.O=C(O)C(F)(F)F	3.94
Cc1nc(N(C)C)ncc1C(=O)NCCc1csc(-c2ccncc2)n1	10.36
CC(C)c1noc(CNc2ccc(OC(F)F)cc2OC(F)F)n1	-33.16

SMILES	Percent Effect [%]
N#CC1(C(=O)N2CCN(Cc3cscn3)CC2)CCCC1	-7.08
Cc1ccsc1C(=O)N1CCC(Nc2cccnc2)CC1	82.28
CCC(CC)CN1CCCn2nc(CNC(=O)COC)cc2C1	4.127
CCN(CCn1cccn1)C(=O)CN1C(=O)OC[C@@H]1c1ccccc1	-1.306
CC(c1ccccn1)N(C)C(=O)NCCn1c(=O)oc2ccccc21 (stereo unspecified)	-13.01
CCC(C#N)NC(=O)COC1CCCCC1 (stereo unspecified)	0.5871
CC(C)Cc1cc(NC(=O)c2ccccc2F)n(C)n1	99.33
CN1Cc2[nH]nc(COCC3CC3)c2C1.O=C(O)C(F)(F)F.O=C(O)C(F)(F)F	-7.545
Cc1ccc(C(=O)N2CCC3(CC2)CC(c2ccccc2)C(=O)N3)cn1.O=C(O)C(F)(F)F (stereo unspecified)	-11.02
N#Cc1cccnc1NCCNC(=O)N1CCCC(C(F)(F)F)C1 (stereo unspecified)	-23.68
CN(C)c1ccc(CCNC(=O)C2CCC(=O)N(C3CCCC3)C2)cc1 (stereo unspecified)	-1.429
Cn1cc(C2CCCN2C(=O)c2ccc(Br)o2)cn1 (stereo unspecified)	-1.087
Cn1nc2c(cc1=O)CN(CCc1nc3ccccc3c(=O)[nH]1)CC2	5.907
CCc1cc(O)nc(C2CCCN(Cc3ccncc3)C2)n1 (stereo unspecified)	119.5
Cc1cc(C)nc(N(C)CCN(C)C2CCCC2)n1	8.027
O=C(O)C(F)(F)F.O=C(c1ccco1)N1C[C@@H]2CN(c3ccccn3)C[C@@H]2C1	-23.25
NC1(C(=O)NCCC2CN(Cc3ccco3)CCO2)CCCC1 (stereo unspecified)	117.7
CCc1nc(C2CCCN2C(=O)CCc2ccc3c(c2)OCO3)no1 (stereo unspecified)	-10.43
